Experimental data as given in PubChem BioAssay AID1159580 (chemical genetic matrix, 2015).
Out of some 5,500 compounds screened, about 2,000 (36%) were called active. About 18% were inconclusive and are not listed. No stated cut-off is given here; in the data, active means normalized growth mostly below about 0.91 (no sharp cut-off); inconclusive means no clear call, values can overlap the other calls; inactive means mostly above about 0.92. Some of the results follow.

Assay: chemical genetic growth profiling, strain panel (AID 1159580);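 further: tested at 20 µM; growth read once vehicle control cultures reached saturation at 30 °C; 1 = growth at the plate median or of vehicle wells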
Details: S. cerevisiae deletion strains, growth OD

Measured: normalized growth

COC(=O)C1C(O)CCC2CN3CCc4c([nH]c5ccccc45)C3CC21 (centres undefined)
inactive: locus YAL040C, strain CLN3, stronger effect = lower value 0.997 | locus YCL061C, strain MRC1 (second series), stronger effect = lower value 1.01 | locus YDR363W, strain ESC2, stronger effect = lower value 1 | locus YER002W, strain NOP16, stronger effect = lower value 1.01 | locus YGR078C, strain PAC10, stronger effect = lower value 1.01 | locus YGR229C, strain SMI1, stronger effect = lower value 1.04 | locus YMR307W, strain GAS1, stronger effect = lower value 1.01 | locus YNL153C, strain GIM3, stronger effect = lower value 0.981 | locus YNL175C, strain NOP13, stronger effect = lower value 1.02 | locus YNL197C, strain WHI3, stronger effect = lower value 0.995 | locus YNL224C, strain SQS1, stronger effect = lower value 1 | locus YNL322C, strain KRE1, stronger effect = lower value 1.03 | locus YOR083W, strain WHI5 (second series), stronger effect = lower value 1 | locus YPL241C, strain CIN2, stronger effect = lower value 1.01
